# Tau ThT inhib = qHTS for Inhibitors of Tau Fibril Formation, Thioflavin T Binding; Microtubule-associated protein tau (Homo sapiens), P10636; recombinant tau K18 P301L, heparin-induced fibrillization, ThT fluorescence; Potency, µM (series often up to 57.4 µM), for inactives: at the highest dose activity, negative = inhibition, most hits filed as inhibitors; hit rate 2.1% among 270,000; AID 1460, 2008; note: % is set by controls: 0 for no effect and ±100 for the full control effect; nearly all actives have a fitted effect of over 55% in size
# Target sequence (P10636 561-689 P618L limits assumed): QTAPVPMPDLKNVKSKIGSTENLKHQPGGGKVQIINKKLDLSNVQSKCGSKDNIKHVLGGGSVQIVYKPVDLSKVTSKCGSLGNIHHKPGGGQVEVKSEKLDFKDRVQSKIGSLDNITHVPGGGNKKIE
#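 Recombinant human tau K18 fragment […] carrying P301L, 15 uM unlabeled plus 0.24 uM Alexa 594-labeled, was fibrillized with 20 uM heparin in 100 mM sodium acetate pH 7 for 6 hr at 37 C; 30 uM ThT fluorescence read after 1 hr.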
# Tau fibril FP = qHTS for Inhibitors of Tau Fibril Formation, Fluorescence Polarization | Potency, µM (doses to about 57.7 µM), without a hit: at the top dose activity, negative = inhibition, actives largely listed as inhibitors | K18 P301L tau heparin fibrillization, Alexa594 FP, 6 h | Microtubule-associated protein tau (Homo sapiens), P10636 | hit rate 0.39% among 280,000 | AID 1468, 2008; note: % is set by controls: 0 for no effect and ±100 for the full control effect; nearly all actives have a fitted effect of over 55% in size
#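 Read-out: fluorescence polarization of Alexa 594-labeled tau (0.24 uM), 555 nm excitation, 632 nm emission. Mixtures held 15 uM unlabeled K18 P301L, compound and 20 uM heparin, pH 7 acetate buffer, incubated 6 hr at 37 C.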
# HTT cytoprotect = qHTS Multiplex Assay to Identify Dual Action Probes in a Cell Model of Huntington: Cytoprotection (ATP); PC12 HTT-Q103 induced, cytoprotection, ATP luminescence, 40 h; Potency, µM (series often up to 56.4 µM), inactives show cytoprotection (ATP increase), usual class: activators; hit rate 0.14% among 230,000; note: % of control where 0% means no effect; nearly all actives have a fitted effect of over 45% in size
#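 ATP quantification (ATPlite) reports survival of PC12 cells in which tebufenozide, 100 nM final, switches on Htt exon 1 with 103 glutamines linked to GFP; compounds are titrated.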
# HTT aggregate = qHTS Multiplex Assay to Identify Dual Action Probes in a Cell Model of Huntington: Aggregate Formation (GFP); PC12 HttQ103-GFP aggregates, Acumen cytometry, 40 h; Potency, µM (highest dose often 46.1 µM), without a hit: top-dose activity change, negative = inhibition, usual class: inhibitors; hit rate 1.1% among 220,000; AID 1688, 2009; note: % is set by controls: 0 for no effect and ±100 for the full control effect; nearly all actives have a fitted effect of over 60% in size
#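 Aggregates are detected as GFP objects 1–25 µm with signal 6 STDEV over background in lysates of induced PC12 cells. These carry Huntingtin exon 1 with 103 glutamines fused to GFP under an ecdysone promoter; compounds titrated.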
# Tau fluor counter = Counterscreen qHTS for Inhibitors of Tau Fibril Formation, Fluorescence Polarization. tau K18 P301L Alexa594 fluorescence, heparin fibrillization. hit rate 0.93% among 280,000. Potency, µM (titrated, usually from 57.7 µM), for inactives: at the top dose activity change, negative = decrease; note: % is set by controls: 0 for no effect and ±100 for the full control effect; nearly all actives have a fitted effect of over 55% in size
#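 Human tau K18 P301L (15 uM unlabeled, 0.24 uM Alexa 594-labeled) in 100 mM sodium acetate pH 7 with 20 uM heparin, 6 hr at 37 C. ThT 30 uM added, 1 hr ambient; Alexa 594 FP and total fluorescence read at 555/632 nm.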
# The depositor's hits bear a star; ? = inconclusive; / = no result shown; [ ] = remark or other dose. Shown are actives, neighbours in structure and some others; about 3.7% of the full set was active somewhere. Calls come from the whole dose curve; as a rule, active = well fitted curve in the direction sought with a large enough effect; inconclusive = small, poorly fitted or top-dose-only effect, or another doubt; inactive = no such curve, though single readings can be large; an effect the other way counts as inactive or inconclusive. Potency is the fitted concentration of half-maximal effect.
SMILES,Tau ThT inhib,Tau fibril FP,HTT cytoprotect,HTT aggregate,Tau fluor counter
NS(=O)(=O)c1ccc(Nc2nc3ccccc3nc2NS(=O)(=O)c2cccc([N+](=O)[O-])c2)cc1,11µM*,8%,-35%,15%,?
C/C(=N\NC(=O)c1cccc(N/N=C(\C)c2ccc([N+](=O)[O-])cc2)c1)c1ccc([N+](=O)[O-])cc1,0.5µM*,7%,6%[10 µM],14%[9.22 µM],?
CCc1ccc(/C(C)=N\Nc2ccc([N+](=O)[O-])cc2)cc1,3.5µM*,-4%,-30%,8%,?
O=C(NC(=S)NNC(=O)c1cc2ccccc2cc1O)c1ccco1,13µM*,12%,-107%,?,-29%
Oc1ccc(-c2nc3ccccn3c2Nc2ccc3c(c2)OCCO3)cc1,?,13%,/,/,?
Cc1cccc(N2CSC3=C(C#N)C(c4ccc(C)o4)CC(=O)N3C2)c1 (stereo not given),14µM*,?,-12%[0.074 µM],46%,-27%
Cc1ccc(-n2nc(C)c3c2OC(N)=C(C#N)C3c2ccoc2)cc1 (stereo not given),13µM*,?,-7%,17%,?
Cc1csc(NC(=O)CCCc2cccs2)n1,-13%,-12%,-50%,-8%,-19%
Cc1cc(OC(C)C)nc(-c2ccccc2O)n1,?,?,-6%,6%,-15%
CC(C)=CCC/C(C)=C\COc1c2ccoc2cc2oc(=O)ccc12,-21%,?,-13%[1.9 µM],/,-10%
COC(=O)C1=C(C)OC(N)=C(C#N)C1c1ccccc1 (stereo not given),8%,2%,-11%,12%,1%
COc1ccc(Nc2nc(N)nc(CCl)n2)cc1,?,1%,7%[10 µM],-6%[9.22 µM],-18%
CCc1cc(C(=O)Nc2sc(C)c(CC)c2C#N)no1,28µM*,?,/,/,?
C/C(=N\NC(=O)c1cc(-c2cccs2)nc2ccccc12)c1ccccn1,0%,3%,-131%,0.89µM*,-23%
CCCOc1ccc(C(=O)Nc2ccc(N3CCN(C(C)=O)CC3)cc2)cc1,2.2µM*,-3%,0%[10 µM],15%,-19%
COc1ccc(C2C=C(Nc3ccccc3)C(=O)N2c2ccccc2)cc1OC (stereo not given),13µM*,?,3%[10 µM],2%,-25%
O=c1c2ccccc2nc(/C=C/c2ccc3c(c2)OCO3)n1CCCO,-5%,7%,-1%[10 µM],12%[9.22 µM],-11%
CC(/C=C1\SC(=S)N(NS(=O)(=O)c2ccc(C)cc2)C1=O)=C\c1ccccc1,11µM*,?,-5%[10 µM],0%[9.22 µM],-15%
CCOC(=O)C(NC(=O)CC)(N1CCc2ccccc2C1)C(F)(F)F (stereo not given),22µM*,?,-4%,3%,-16%
CCCCOC(=O)c1ccc(OC(=O)c2sc3ncn(Cc4ccccc4Cl)c(=O)c3c2C)cc1,-10%,-4%,/,/,-11%
Cc1ccc(/C=C2\NC(=S)NC2=O)cc1[N+](=O)[O-],?,0%,/,17%,-10%
O=C(NCCO)c1ccc(Oc2ccc(C(F)(F)F)cc2[N+](=O)[O-])cc1,-4%,7%[2.34 µM],-11%[10 µM],-15%[9.22 µM],-5%
CCN(CC)N=Nc1ccc(S(N)(=O)=O)cc1,-8%,?,41%[10 µM],19%[9.22 µM],-12%
CN(C)c1ccc(N=Nc2ccc(S(=O)(=O)O)cc2)c2ccccc12,5µM*,2%,-12%,-22%,?
COc1ccc(CCN(C)CCC[C@@](C#N)(c2cc(OC)c(OC)c(OC)c2)C(C)C)cc1OC,/,/,-6%[1.9 µM],/,/
Cc1ccc(C2CC(=O)n3nc(-c4ccc(Cl)cc4)nc3S2)cc1 (stereo not given),-14%,-2%,/,/,-6%
CCOC(=O)C1=C(C)NC2=C(C(=O)c3ccccc32)C1c1cccc2ccccc12 (stereo not given),?,13%,-4%[10 µM],4%[9.22 µM],14µM*[quencher]
Cc1nc2ccc(S(=O)(=O)N(C)CC(=O)Nc3ccc(Br)c(C)c3)cc2s1,5%,?,/,/,-16%

# Assay outcomes deposited in PubChem BioAssay by National Center for Advancing Translational Sciences (NCATS).
